Luc counter = counter-screen: inhibitors of Kinase-Glo firefly luciferase | Q27757 | Kinase-Glo luciferase, ATP luminescence, 8 min | Potency, µM (titrated, usually from 38.3 µM), inactives show top-dose activity change, negative = inhibition, actives largely listed as inhibitors | hit rate 0.28% among 200,000 | AID 1379; active = well fitted inhibition curve with a large enough effect; inconclusive = small, poorly fitted or top-dose-only effect; also: potency is read from the fitted curve at half-maximal effect; nearly all actives have a fitted effect of over 60% in size
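Kinase-Glo luciferase light output from ATP and luciferin was measured with 10 uM ATP, within the enzyme's linear range. Buffer: 50 mM imidazole pH 7.2, 50 mM KCl, 7 mM MgCl2, 0.01% Tween 20, 0.05% BSA; luminescence read after 8 min at ambient temperature.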
HPGD inh = blocks human HPGD enzyme activity; Potency, µM, without a hit: at the top dose activity change, negative = inhibition, hits mostly inhibitors; AID 894; hit rate 4.3% among 150,000; purified HPGD, NADH fluorescence kinetic, PGE2 substrate; P15428; also: potency is read from the fitted curve at half-maximal effect
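20 nM HPGD preincubated 15 min at room temperature with compound in 50 mM Tris-HCl pH 8, 0.01% Tween 20. Started with 1 mM NAD+ and 30 uM prostaglandin E2; NADH fluorescence (360/450 nm) read 5 times over 30-s intervals, last minus first.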
ALDH1A1 block = ALDH1A1 (human) enzyme inhibition. hit rate 7.3% among 220,000. Potency, µM (doses to about 75.3 µM), for inactives: top-dose activity, negative = inhibition, usual class: inhibitors. Purified ALDH1A1, NADH fluorescence, propionaldehyde substrate. P00352;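 also: potency is read from the fitted curve at half-maximal effect; plate controls were no enzyme wells and a reference inhibitor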
Target sequence (P00352 whole entry, looked up): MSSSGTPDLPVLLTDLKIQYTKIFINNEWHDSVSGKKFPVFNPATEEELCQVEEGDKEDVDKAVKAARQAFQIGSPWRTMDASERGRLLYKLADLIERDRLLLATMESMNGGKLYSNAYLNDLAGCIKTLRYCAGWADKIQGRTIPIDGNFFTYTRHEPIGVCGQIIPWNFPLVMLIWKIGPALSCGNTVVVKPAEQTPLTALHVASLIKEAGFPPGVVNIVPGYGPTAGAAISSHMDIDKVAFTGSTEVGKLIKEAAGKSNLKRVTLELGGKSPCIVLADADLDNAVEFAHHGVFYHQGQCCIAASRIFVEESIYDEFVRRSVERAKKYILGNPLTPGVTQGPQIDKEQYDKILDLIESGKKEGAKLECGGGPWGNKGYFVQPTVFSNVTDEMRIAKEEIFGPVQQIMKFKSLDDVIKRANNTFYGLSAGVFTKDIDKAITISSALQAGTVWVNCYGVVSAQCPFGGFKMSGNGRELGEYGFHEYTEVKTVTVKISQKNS
Lamin A splicing = modulators of lamin A splicing. HeLa LMNA splicing GFP/RFP minigene ratio, 48 h. Potency, µM (highest dose often 46.1 µM), without a hit: at the highest dose ratio change, negative = inhibition, usual class: inhibitors. hit rate 0.01% among 200,000. AID 1487; active = well fitted inhibition curve with a large enough effect in the signal ratio, with a control signal flat, not every such curve was filed as active; inconclusive = small, poorly fitted or top-dose-only effect, or effect the other way, or a change in a side signal; the % refers to the signal ratio; also: potency is read from the fitted curve at half-maximal effect
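S3 HeLa stable clones carrying a lamin A-EGFP splicing minigene plus DsRed2 were seeded at 600 cells/well in Opti-MEM with 2% FBS, pin-dosed and incubated 48 h at 37°C. Acumen cytometry (488 nm) gave the GFP/RFP total-intensity ratio.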
PNC inhibitor = blocks assembly of the perinucleolar compartment; PC3M PTB-GFP, PNC prevalence imaging, 16 h; active compounds read low; hit rate 3.1% among 140,000; activity change (PNC), negative = inhibition, % at 10 µM;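 active = readout at or below -70, meaning at least 70% loss of cells showing the perinucleolar compartment, a nuclear body marking cancer cells; inconclusive = readout between -30 and a set limit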;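 also: plate controls were DMSO wells for no effect and camptothecin positive control wells for full effect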
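PC3M cells stably expressing PTB-GFP, 750–1000 cells/well, treated 16 h at 37 °C with compound (23 nl of library stock), in duplicate. After paraformaldehyde fixation and Hoechst stain, imaged at 20x; PNC prevalence scored by image analysis.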
* marks the source's active call; other numbers are inactive results; ? = inconclusive; . = no result given; [ ] = another dose, or the depositor's remark. Only some compounds are listed: those with a hit (about 10% of all), similar ones and a draw of the others. Unless noted, calls follow the shape of the dose curve; as a rule, active = well fitted inhibition curve with a large enough effect (not every such curve was filed as active); inconclusive = small, poorly fitted or top-dose-only effect, or another doubt; inactive = no such curve, though single readings can be large or run the other way. Unless noted, % is scaled to controls: 0 for no effect and ±100 for the full control effect.

SMILES	Luc counter	HPGD inh	ALDH1A1 block	Lamin A splicing	PNC inhibitor
C/[N+]([O-])=C1\Cc2ccccc2C1=O	-2.6%	-11.7%	3.55µM*	1.8%	-11.2
COc1ccc2c(c1)C(=O)C(=O)N2	-7.5%	-14.8%	22.4µM*	-14.3%	45.8
COc1ccc(Cn2ccc3nc(C)c(C(=O)N4CCN(c5cc(C)ccc5C)CC4)cc3c2=O)cc1	.	.	.	-10.3%[46 µM]	.
Cn1cc(Cl)c(C(=O)NC(=S)Nc2sc3c(c2C#N)CCCCC3)n1	4.7%	10µM*	?	-16.6%	14.7
CCOCCCNC(=O)C(C)NS(=O)(=O)c1ccc(C)cc1 (stereo not drawn)	7.7%	?	?	-0.3%	-89.7*
N#C/C(=C\c1ccc(-c2ccc(S(=O)(=O)N3CCOCC3)cc2)o1)C(=O)NC1CC1	2.5%	14.1µM*	?	-6.4%	-16.9
CCCCOc1ccc(C(=O)NCC(c2ccc(Cl)cc2)N2CCOCC2)cc1 (stereo not drawn)	.	.	.	-12.5%[46 µM]	.
CC1=C(C(=O)N(C)C)C(c2ccc(Cl)c(Cl)c2)NC(=O)N1 (stereo not drawn)	-1.2%	-11.3%	-2.6%	5.2%	?
COc1ccc(NC(=S)NCCc2ccc(S(N)(=O)=O)cc2)c(OC)c1	-1.2%	.	22.4µM*	.	.
CCSc1ncnc2c1sc1nc3c(cc12)COC(C)(C)C3	2.1%	-14.7%	0.794µM*	-6.0%	-28.7
O=C1CC(N2CCN(c3ccc(F)cc3)CC2)C(=O)N1c1ccc2c(c1)OCO2 (stereo not drawn)	-0.8%	.	18.9µM*	.	.
O=C(NCc1cccs1)O[C@H]1C[C@H]2CC[C@@H]1C2	-3.9%[7.66 µM]	-3.7%	4.1%[13.5 µM]	.	.
CCOC(=O)c1ccc(NC(=O)CN2Cc3ccccc3C2=O)cc1	.	.	.	-4.9%[46 µM]	.
CC1(C)S[C@@H]2[C@H](NC(=O)COc3ccccc3)C(=O)N2[C@H]1C(=O)O (tested in a mixture with another compound)	0.3%[17.1 µM]	-11.1%	18.0%[20.9 µM]	?	.
COc1ccc(NC(=S)Nc2ncccc2C)cc1OC	-6.8%	.	25.1µM*	?	.
CCOc1cccc(/C=N/NC(=S)Nc2ccccc2[N+](=O)[O-])c1O	-1.2%	.	2.4%	?	.
Cc1ccc(CN2CCCn3nc(C(=O)NCc4cc(C)ccc4C)cc3C2=O)cc1	.	.	.	-18.6%[46 µM]	.
CC(=O)Nc1ccc(S(=O)(=O)NC2(C(F)(F)F)C(=O)Nc3c2c(=O)[nH]c(=O)n3C)cc1 (stereo not drawn)	-1.5%	-29.5%	2.1%	-0.3%	-12.9
O=C(CSc1nnc(SCc2ccc(Cl)cc2)s1)c1ccc2c(c1)OCO2	2.8%	-12.1%	2.24µM*	?	-7.1
CC(=O)OC[C@@]12C(=O)[C@@H](O)[C@@H](C)[C@]3(C[C@@H](c4ccoc4)O[C@@H]3OC(C)=O)[C@H]1CCC[C@]21CO1	-0.9%	-3.7%	12.7%	.	.
CCOC(=O)c1c(NC(=O)c2ccccc2Cl)sc2c1CCCC2	.	.	.	-29.0%[46 µM]	.
Cc1sc(NC(=O)C2CC(Cl)=CCC2C(=O)O)c(C#N)c1C (stereo not drawn)	1.2%	.	-7.1%	.	.
Cc1c(C(=O)Nc2cccc(-c3nc4ccccc4s3)c2)oc2ccccc12	.	.	.	7.8%[46 µM]	.
O=C(c1ccco1)N1CCC2(CCN(Cc3ccncc3)CC2)CC1	-3.6%	-8.5%	?	.	.
CCC(=O)N1CCc2cc(CNC(=O)c3cccc(N(C)C)c3)ccc21	.	.	.	9.3%[46 µM]	.
COc1ccc(OCC(=O)Sc2ccc(C)cc2)cc1	-4.6%	14.1µM*	?	12.2%	34.7
CCN(CC)c1ccc(/C=N/Nc2cccc(C)c2)c(O)c1	2.9%	22.4µM*	10µM*	8.0%	?
COc1ccc2c(C)cc(=S)[nH]c2c1	3.3%	.	31.6µM*	-3.3%[46 µM]	.
O=C(NCCN1CCOCC1)NC1(C(F)(F)F)Oc2ccc(Cl)cc2O1 (stereo not drawn)	0.2%	-5.9%	4.8%	?	-29.1

Screens deposited in PubChem by National Center for Advancing Translational Sciences (NCATS).
